# Screens as filed in PubChem BioAssay.
# Shown are actives, neighbours in structure and some others; about 8.3% of the full set was active somewhere.
# FMDV inh: antivirals against foot and mouth disease virus | FMDV antiviral cell-based qHTS | Potency, µM (highest dose often 57.9 µM), for the others: top-dose activity change, negative = inhibition, actives largely listed as inhibitors | 410,000 compounds, 1.2% hits | AID 1159524; calls by dose curve; tested in HEK293T cells; also: read-out not given here; potency is read from the fitted curve at half-maximal effect; nearly all actives have a fitted effect of over 45% in size
# FBPA Giardia inh: Giardia lamblia aldolase inhibition | purified Giardia FBPA | Potency, µM (series often up to 59.6 µM), without a hit: at the top dose activity, negative = inhibition, most hits filed as inhibitors | 290,000 compounds, 0.71% hits | A8B2U2; also: potency is read from the fitted curve at half-maximal effect; nearly all actives have a fitted effect of over 55% in size
# Target sequence (A8B2U2 whole entry, looked up): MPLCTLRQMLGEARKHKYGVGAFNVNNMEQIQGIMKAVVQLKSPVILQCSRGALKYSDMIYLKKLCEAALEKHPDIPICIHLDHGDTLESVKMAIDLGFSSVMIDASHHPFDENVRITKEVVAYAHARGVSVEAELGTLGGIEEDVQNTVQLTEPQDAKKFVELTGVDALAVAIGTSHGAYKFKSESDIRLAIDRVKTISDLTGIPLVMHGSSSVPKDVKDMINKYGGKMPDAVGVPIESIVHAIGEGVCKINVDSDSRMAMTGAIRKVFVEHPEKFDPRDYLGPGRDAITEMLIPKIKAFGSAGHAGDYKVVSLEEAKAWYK
#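 Giardia FBPA (40 nM reagent) was preincubated 10 min at RT with compound (up to 57.5 uM final), then substrate plus GAPDH/TPI/NAD/arsenate coupling system with diaphorase/resazurin was added; resorufin fluorescence (525/598 nm) was read after 20 min.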
# HCV inh: inhibitors of hepatitis C virus infection | Potency, µM (top dose mostly 41.8 µM), for the others: at the highest dose activity change, negative = inhibition, hits mostly inhibitors | Huh7.5.1 HCVcc-Cre infection, luciferase reporter, 44 h | 340,000 compounds, 3.4% hits; also: potency is read from the fitted curve at half-maximal effect
#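 Infectious HCV cell culture screen: compound-treated cells (1,000/well, pre-plated 4 h) are infected with HCVcc-Cre at roughly 0.5 moi and grown 44 h. Infection is quantified by luciferase signal after 15 min substrate incubation at room temperature.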
# HCMV inh: human cytomegalovirus inhibition. HFF cells, HCMV-luciferase reporter, 72 h; stronger effect = lower value. activity change, negative = inhibition, % at 57.5 µM. 410,000 compounds, 4.5% hits; in the data active = activity change below about -60%; inconclusive = no clear call, values can overlap the other calls; inactive = above about -39%
#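 Compounds were evaluated in HFFs infected with an HCMV luciferase reporter virus (MOI 1 PFU/cell). Luciferase in lysates collected 72 h post infection served as the replication measure.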
# Lassa entry inh: blocks Lassa virus binding to or entry into cells | Lassa virus pseudotype entry inhibition, cell reporter | Potency, µM (titrated, usually from 37.9 µM), without a hit: at the highest dose activity change, negative = inhibition, usual class: inhibitors | 300,000 compounds, 1.2% hits; calls by dose curve; tested in HEK293 cells; also: potency is read from the fitted curve at half-maximal effect; nearly all actives have a fitted effect of over 50% in size
# MARV entry inh: blocks Marburg virus binding to or entry into cells; 300,000 compounds, 1.8% hits; AID 540276; Potency, µM (titrated, usually from 37.8 µM), for inactives: at the highest dose activity change, negative = inhibition, usual class: inhibitors; Marburg virus pseudotyped entry inhibition, cell reporter; calls by dose curve; tested in HEK293 cells; also: potency is read from the fitted curve at half-maximal effect
# * hit, by the source's call; u = inconclusive; x = no result shown; ! = not confirmed by another sample; [ ] = another dose, or the depositor's remark. Unless noted, calls follow the shape of the dose curve; as a rule, active = well fitted curve in the direction sought with a large enough effect; inconclusive = small, poorly fitted or top-dose-only effect, or another doubt; inactive = no such curve, though single readings can be large; an effect the other way counts as inactive or inconclusive. % is scaled to controls: 0 for no effect and ±100 for the full control effect.
SMILES,FMDV inh,FBPA Giardia inh,HCV inh,HCMV inh,Lassa entry inh,MARV entry inh
O=C1C=C(N(CCO)Cc2ccccc2)c2ccccc2C1=O,14µM*,0.35µM*,u,x,4.5µM*,u
CCn1c(=O)cc(OCC(=O)Nc2nc(C)cs2)c2ccccc21,-25%,4%,-10%,11,x,x
CN(Cc1cnccn1)Cc1nc(Cc2ccccc2Cl)no1,-9%,-1%,7%,-22,22%[46.1 µM],-3%[46.1 µM]
Cc1ccc(C(=O)NC2=NCCS2)cc1,x,-11%,x,94,x,-1%
COc1ncc2nc(-c3ccccc3)c(=O)n(-c3ccccc3)c2n1,-18%,5%,x,x,x,x
COc1ccccc1C1CN(Cc2cnn(C)c2)Cc2ccccc2O1 (centres undefined),2%,x,x,x,x,x
Cc1cccc(S(=O)(=O)c2c(N)n(/N=C/c3ccco3)c3nc4ccccc4nc23)c1,20%,-10%,2.5µM*,-28,-22%,u
CCCn1nnc(NC(=O)/C=C/c2ccco2)n1,0%,5%,14%,35,17%,0%[46.1 µM]
COc1cccc(N2CCN(c3ccc(S(=O)(=O)N4CCN(C)CC4)cc3[N+](=O)[O-])CC2)c1,u,x,u,-38,u,u
CCC(COC)Oc1cc(NCc2ccccc2)c2ncn(C(C)C)c2c1 (centres undefined),-9%,x,11µM*,-13,x,x
CCOC(=O)CN=C1CC(C)(C)CC2=C1Sc1ncnc(N(C)C)c1N2,12%,2.5µM*,-4%,17,4%,-13%
CC(C)=C1C2CCC1C(C(=O)Nc1sc(C)c(-c3ccc(C(C)C)cc3)c1C(N)=O)C2C(=O)O (centres undefined),-13%,13%,u,-22,u,21µM*
COc1ccc2c(C)cc(SCC(=O)Nc3cc(C(N)=O)cc(C(N)=O)c3)nc2c1,-17%,2%,4µM*,-14,-13%,u
Cc1ccccc1CNc1ncnc2c1ncn2[C@@H]1O[C@@H](CO)[C@H](O)[C@@H]1O,x,x,x,x,x,18%
Cc1c(Cl)cccc1-c1ccc(CNCCSc2nnnn2-c2ccccc2)o1,u,x,x,10,5%[46.1 µM],-2%[46.1 µM]
Cc1ccc(-c2nnc(Nc3ccc(Br)cc3)c3ccccc23)cc1S(=O)(=O)N1CCN(C)CC1,-16%,x,x,-40,11µM*,x
CC(C)(C)OC(=O)NCCCCC1=CC2=CC(=O)C(C)(OC(=O)CCc3ccccc3)C(=O)C2=CO1 (centres undefined),x,-6%,x,x,x,x
CC(=O)Nc1ccccc1-c1nc(CNC(=O)c2ccc(-c3ccccc3F)cc2)c(C)o1,16%,x,x,x,x,x
CCc1ccc(/C=N/NC(=O)c2cc(C3CC3)nc3ccc(Br)cc23)s1,0%,4%,22µM*,-63*,u,u
CCCCCOc1ccc(NC(=O)Cc2csc(C)n2)cc1,10%,x,x,20,0%[46.1 µM],10%[46.1 µM]
O=C(O)c1[nH]c2ccc(Cl)cc2c1CC(=O)N1CCN(C(=O)c2ccco2)CC1,0%,8%,11%,6,10%,11%
COc1ccc(S(=O)(=O)NC2CCSc3ccccc32)cc1OC (centres undefined),14%,8%,15%,-17,-9%[46.1 µM],-32%[46.1 µM]
CC(C(=O)N1CCCCC1)N1CCN(S(=O)(=O)c2ccc(Cl)cc2)CC1 (centres undefined),-16%,x,13%,1,x,x
CCN(CC)C(=O)c1ccc(-c2nnc(Nc3ccc(C(=O)N(C)C)cc3)c3ccccc23)cc1,-28%,7%,-17%,65,x,x
COc1ccc(N=CC2=C(O)c3ccccc3C2=O)c(OC)c1,u,-5%,17%,-31,2.5µM*,u
SMILES,FMDV inh,FBPA Giardia inh,HCV inh,HCMV inh,Lassa entry inh,MARV entry inh
Cc1nnc(C)c2c(C)n(Cc3ccc4c(c3)OCO4)c(C)c12,-22%,-14%,4.5µM*,u,-2%,-10%
COc1ccc(NS(=O)(=O)c2ccc(N3CCCC3=O)cc2)cn1,-29%,6%,u,u,u,u
CC(C)=CCCC(C)=CCN1C(=O)[C@]2(O[C@H](COc3ccccc3)CC3=CCCC32)c2c(Br)cccc21 (some centres undefined),x,x,x,x,x,-3%[14.2 µM]
CN1CCN(CC(=O)Nc2c(C(=O)c3ccccc3)oc3ccccc23)CC1,-27%,1%,11µM*,u,u,u
CCOc1cccc(=NC2CCCCC2)c2c(C)n(C)c(C)c12,11µM*,-10%,u,-110*,-25%,u
CCNS(=O)(=O)c1ccc(CCC(=O)O)cc1,-8%,2%,10µM*,-36,u,3%
CCN(Cc1ccncc1)Cc1nc(Cc2ccccc2Cl)no1,u,9%,11µM*,-61*,x,x
CCCCN1CC(c2nc3ccccc3n2CCCCOc2cc(C)ccc2C)CC1=O (centres undefined),u,x,x,25,8%[46.1 µM],u
CCO[C@H](c1cc(OC)cc([N+](=O)[O-])c1OC)[C@H](C)/C=C\CC(=O)OC,x,2%[12.9 µM],x,x,x,1%[14.2 µM]
CCN1CCN(C(=O)c2ccc(Cl)c(S(=O)(=O)N3CCOCC3)c2)CC1,x,4%,-6%,29,4%,1%
CCc1cccc(NC(=O)c2ccc3c(=O)n4nc(Nc5ccccc5OC)sc4nc3c2)c1,0%,x,x,-88*,u,x
COc1cccc(NC(=O)Cn2c(=O)n(CCCCC(=O)NCc3ccccc3Cl)c(=O)c3ccccc32)c1,-13%,x,x,-13,-25%[46.1 µM],u
COCCCN1C(=O)C(=O)/C(=C(/O)c2ccc(C)cc2)C1c1ccccc1 (centres undefined),13%,10%,9%,51,-3%,9%
Cc1cccc(Cn2nc(C)n3c(cc4cc(C)ccc43)c2=O)c1,-6%,x,x,10,-2%[46.1 µM],3%[46.1 µM]
Cc1[nH]n(-c2ccccc2)c(=O)c1N=Nc1c(O)cc(S(=O)(=O)N(C)C)c2ccccc12,13µM*,x,u,-99*,x,x
CCc1nnc(N/N=C/c2ccc(-c3ccc([N+](=O)[O-])cc3)o2)n1N,-7%,4.5µM*,-10%,7,8%[46.1 µM],u
Cc1c(C(=O)NCCCN2CCOCC2)sc2nc(-c3ccc(F)cc3)cn12,0%,-10%,10µM*,-11,21%,-30%
Cc1ccc(C(=O)N2CCN(c3ccc(NC(=O)c4ccc(Br)o4)cc3)CC2)cc1,u,-6%,10µM*,u,u,u
O=C(NCc1ccccn1)c1ccccc1OCc1ccccc1Cl,-4%,x,x,-66*,x,x
